Sampled rows, rich in hits. Any-hit rate of the full collection: about 8%.
PostGolgi yeast: phenotypic screen on post-Golgi transport, primary screen. post-Golgi transport phenotypic cell assay. inhibition, % at 10 µM. actives 0.9% (n = 98,000);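 note: yeast cells grown in 1536-well plates; yeast grown about 18 h at 30C before absorbance read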
Pyk2 oligo antag: antagonists of Pyk2 self-association, primary screen, Q293 cells, FERM NanoBiT luminescence, HTS; Protein-tyrosine kinase 2-beta (Homo sapiens), Q14289; active compounds read low; z-score (the deposit names both 25 µM and 10 µM); actives 0.83% (n = 99,000);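 active = Z-score of -3 or lower, scaled per plate to the spread of control and sample wells; inactive = z-score above -3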;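 note: negative z-score means lost luminescence so less FERM oligomerization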
Target sequence (Q14289 whole entry, looked up): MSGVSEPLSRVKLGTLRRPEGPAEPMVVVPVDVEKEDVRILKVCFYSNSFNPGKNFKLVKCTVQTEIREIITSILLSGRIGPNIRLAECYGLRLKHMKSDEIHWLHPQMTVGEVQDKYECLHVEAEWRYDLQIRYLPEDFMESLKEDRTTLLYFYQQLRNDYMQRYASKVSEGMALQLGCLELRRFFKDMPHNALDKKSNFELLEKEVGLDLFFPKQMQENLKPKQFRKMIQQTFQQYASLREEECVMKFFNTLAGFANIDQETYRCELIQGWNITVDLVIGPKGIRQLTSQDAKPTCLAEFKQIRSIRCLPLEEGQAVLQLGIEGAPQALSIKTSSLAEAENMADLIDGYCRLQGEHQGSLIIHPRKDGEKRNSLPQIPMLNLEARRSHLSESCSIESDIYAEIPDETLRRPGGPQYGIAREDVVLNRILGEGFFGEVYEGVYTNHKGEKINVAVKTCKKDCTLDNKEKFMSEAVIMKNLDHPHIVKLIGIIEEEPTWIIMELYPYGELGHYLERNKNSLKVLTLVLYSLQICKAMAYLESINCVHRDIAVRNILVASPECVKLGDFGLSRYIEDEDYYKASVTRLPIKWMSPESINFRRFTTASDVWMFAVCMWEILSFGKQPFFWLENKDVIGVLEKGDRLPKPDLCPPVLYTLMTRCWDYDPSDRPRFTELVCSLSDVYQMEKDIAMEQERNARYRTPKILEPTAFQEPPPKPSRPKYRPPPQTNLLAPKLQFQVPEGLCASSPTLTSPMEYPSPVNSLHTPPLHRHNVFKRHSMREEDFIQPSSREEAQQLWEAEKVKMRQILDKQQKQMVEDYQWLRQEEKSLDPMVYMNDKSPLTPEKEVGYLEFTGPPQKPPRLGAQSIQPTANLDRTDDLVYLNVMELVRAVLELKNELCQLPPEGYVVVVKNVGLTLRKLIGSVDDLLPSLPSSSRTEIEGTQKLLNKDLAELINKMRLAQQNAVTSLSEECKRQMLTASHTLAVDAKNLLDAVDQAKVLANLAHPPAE
Cav32 inh: Cav3.2 calcium influx blockers – cell-based, Fluo-4 calcium fluorescence, FDSS, MLSMR library, primary screen; Voltage-dependent T-type calcium channel subunit alpha-1H (Homo sapiens), O95180; Cav3.2-expressing cells; active compounds read low; B-score at 10 µM; actives 4% (n = 100,000); AID 449739, 2010;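 active = single-dose well whose peak fluorescence ratio is a statistical outlier from its plate by either plate-standardised score or position-corrected B-score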
PostGolgi ctrl: growth inhibition of yeast control strain, primary screen, counter-screen for post-Golgi transport modulator project. efflux-deficient yeast background strain, growth absorbance A615, 16 h. inhibition, % at 10 µM. actives 5% (n = 98,000). AID 738, 2007
Active calls of the source: *; . = not tested or not shown. Cut-off read from the data, not from the text of the source, unless noted: active = inhibition above about 30%; inactive = the rest.

SMILES	PostGolgi yeast	Pyk2 oligo antag	Cav32 inh	PostGolgi ctrl
CCN(CC)C(=O)N1CCC(NC(=O)c2ccccc2)CC1	1	-0.31	-0.059	-6
COc1ccc(C2CCCN2C(=O)c2cccs2)cc1 (configuration not stated)	-5	0.04	-0.33	4
O=c1[nH]cnc2c([N+](=O)[O-])cccc12	-2	-0.56	1.1	32*
O=[N+]([O-])c1ccc(-c2cnc(SCc3ccccc3Cl)[nH]2)cc1	4	-1.8	-1.8	42*
CCOc1ccc(OCCOc2ncnc3ccccc23)cc1	3	1.4	-0.2	8
Cc1ccc(S(=O)(=O)c2c(C)cc(C)nc2Oc2cccc(C(F)(F)F)c2)cc1	2	-0.1	-6.3*	14
O=C(NCC(c1cccnc1)N1CCN(c2ccccc2F)CC1)c1cccc(Cl)c1 (configuration not stated)	47*	-0.11	-3.3	24
N#CC1=C(N)NC(SCc2ccc(Cl)cc2)=C(C#N)C12CCCCC2	48*	-0.86	-4.1*	18
O=C(c1ccc2c(c1)OCO2)N1CCN=C1SCc1ccccc1	-9	.	-5.4*	9
Cn1c(=O)oc2cc(S(=O)(=O)N3CCCC(C(=O)Nc4ccc5c(c4)OCCO5)C3)ccc21 (configuration not stated)	18	.	.	31*
CCOC(=O)c1c(-c2ccc(C)o2)csc1NC(=O)CSc1nnnn1-c1ccccc1	5	1.3	-2.7	7
Cc1cc(C)n(CC(O)Cn2c3ccccc3c3ccccc32)c(=O)n1 (configuration not stated)	-5	0.87	-0.75	29
CC(=O)Nc1nnc(-c2ccc3c(c2)CCCC3)o1	-9	.	.	0
COc1ccccc1N1CCN(C(=O)c2c(-c3ccccc3Cl)noc2C)CC1	-6	-0.29	0.46	0
C#Cc1ccc([C@@H]2C=C(C(=O)OCC=C)O[C@H](OCCCCO)C2)cc1	.	.	-0.59	.
COc1ccc(OC)c(C2=NOC(C(=O)Nc3ccccc3SC)C2)c1 (configuration not stated)	-1	-1.2	-3	16
CCOc1ccc(-n2c(SCc3ccc(C#N)cc3)nnc2-c2cccnc2)cc1	-5	-0.47	-6.8*	4
O=c1[nH]c(NCc2ccccc2)nc2c1CCCC2	2	0.6	0.34	4
CC1CCN(S(=O)(=O)c2ccc(NC(=O)CCN3C(=O)c4ccccc4C3=O)cc2)CC1	83*	-1.8	-2.5	6
CN1CCN(CC(=O)N2c3ccccc3C(C)(c3ccccc3)CC2(C)C)CC1 (configuration not stated)	-4	0.94	-0.0076	36*
Cc1[nH]nc(-c2ccc(O)c(C)c2O)c1-c1cnn(-c2ccccc2)c1	-11	-2.1	-0.91	8
CCCn1c(SCC(=O)N2CCN(c3ccccc3)CC2)nc2ccccc2c1=O	1	0.97	-6.2*	51*
Fc1ccc(Nc2ncnc3sc4c(c23)CCC4)cc1	-5	-0.68	-1.1	40*
CC(C)CCNC(=O)[C@H](CSCc1ccccc1)N1Cc2ccccc2C1=O	.	.	-3.8*	.
N/C(=N\OC(=O)C(c1ccccc1)c1ccccc1)c1cccnc1	-3	-2.4	0.015	39*
SMILES	PostGolgi yeast	Pyk2 oligo antag	Cav32 inh	PostGolgi ctrl
Cc1ccc(Nc2nc(N)nc(CN3CCN(Cc4ccc5c(c4)OCO5)CC3)n2)cc1	-2	-0.35	-2.4	6
CC1CN(Cc2ccccc2Cl)CC(C)O1 (configuration not stated)	17	-0.04	-1.6	-1
O=C(Nc1ccccc1)Nc1cc(Cl)cc(Cl)c1	9	-2.4	0.25	56*
NS(=O)(=O)c1ccc(CCNC(=O)Nc2ccc(Cl)c(Cl)c2)cc1	-5	-0.29	-0.52	1
Cc1cccc(NC(=S)NN2CCN(C)CC2)c1	0	1.5	0.4	-1
Cc1ccccc1Oc1cccc(C(=O)/C(C#N)=C/N(C)C)c1	21	2.8	-0.92	2
Cc1c(Cl)cccc1NC(=S)NCCC(c1ccccc1)c1ccccc1	.	-0.56	-6.9*	.
CC(C)Oc1ccc(C2CC(=O)N(c3ccc(N(C)C)cc3)C2=O)cc1 (configuration not stated)	.	-4.2*	0.17	.
CCCS(=O)(=O)c1cn2cccc(N)c2c1S(=O)(=O)CCC	-1	0.26	0.16	31*
Cc1ccccc1C(=O)OCn1nnc2ccccc2c1=O	4	.	-1.8	9
Cc1ccc2c(n1)CC(C)(C)C/C2=N\O	.	0.42	1.2	.
Cc1onc(-c2c(F)cccc2Cl)c1C(=O)N1CCCc2ccccc21	12	-0.75	-0.77	-1
O=C(Nc1ccc2c(c1)OCO2)C1CCN(Cc2cnn(-c3ccccc3)c2-n2cccc2)CC1	1	-0.54	-5.2*	4
Cc1cc(NS(=O)(=O)c2ccc(NC(=O)C(C)Oc3ccc(Cl)cc3)cc2)no1 (configuration not stated)	0	1.2	-0.21	4
CC1CCN(S(=O)(=O)c2ccc(S(=O)(=O)NCC3COCCO3)cc2)CC1 (configuration not stated)	19	0.12	-0.51	5
O=C(CSc1nnc(Cc2cccs2)n1Cc1ccco1)Nc1cc(Cl)cc(Cl)c1	-16	-0.67	-4.3*	35*
CCCOC(=O)C1=C(C)NC2=C(C(=O)CCC2)C1c1cccc(OC)c1OC (configuration not stated)	13	-0.19	-0.48	3
COc1cc(OC)nc(NC(=O)CSc2nc3ccccc3[nH]2)n1	-1	0.61	-0.034	-2
C#CC(CO)N(CCN(Cc1ccccc1)C(C#C)CO)Cc1ccccc1 (configuration not stated)	9	-0.44	-6.7*	29
COc1cccc(S(=O)(=O)Nc2ccc(C(=O)N3CCN(C(=O)c4ccco4)CC3)cc2)c1	.	-0.05	1.1	.
Cc1ccc(-c2nnn(CC(=O)N(CC(=O)NC3CCCCC3)c3cnc4ccccc4c3)n2)o1	.	1.6	-4.4*	.
COc1ccc(NC(=O)c2cc3c(-c4ccc(OC)c(OC)c4)nn(C)c3s2)cc1OC	-3	-3*	-0.23	18
Cc1cccc(C(=O)CC(=O)c2cc(Cl)ccc2O)c1	50*	-0.63	-2.1	64*
Cc1nc(N)c(C#N)c(-c2ccccc2)c1C	-1	0.17	-0.25	31*
Cc1ccc(NC(=O)CS(=O)Cc2nc(-c3ccc(C)cc3)oc2C)cc1 (configuration not stated)	-2	.	-4.6*	12
SMILES	PostGolgi yeast	Pyk2 oligo antag	Cav32 inh	PostGolgi ctrl
Cn1c2c(c(=O)n(C)c1=O)C1c3cc(Cl)ccc3OCC1CO2 (configuration not stated)	2	0.16	-0.14	10
Cc1cc(N2CCOCC2)n2nc(-c3cccc(F)c3)cc2n1	0	-0.31	1.8	1
COc1ccc(OC)c(NC(=O)CSc2nnc(C3CCCCC3)n2-c2ccccc2)c1	.	-0.35	-7.4*	.
Cc1ccc(C2CC2C(=O)NNC(=S)Nc2cccc(C)c2)cc1 (configuration not stated)	.	-0.1	-8.7*	.
OCCNc1nc(Nc2ccccc2Oc2ccccc2)nc(N2CCCC2)n1	.	.	-0.033	.
O=C(NC(Cc1c[nH]c2ccccc12)C(=O)O)c1ccco1 (configuration not stated)	-8	0.15	0.24	30*
CCCCCCCCCCCCN1[C@@H](CC(=O)OC)c2cc(F)ccc2S1(=O)=O	.	.	-0.32	.
O=C(NC1CCCCC1)N(Cc1ccccc1)Cc1ccco1	-10	-0.54	-9.1*	21
CC(c1ccccc1)N1CC(C(=O)N2CCN(c3ccc(F)cc3)CC2)CC1=O (configuration not stated)	8	-0.57	0.02	6
